# Screening data (PubChem)
# Most compounds without a hit are left out; they make up all but 0.19% or so of the library.
# Bim-Bfl-1 – inhibitors of Bim-Bfl-1 interaction, human | 0.12% of 190,000 active | Bead-based flow cytometry, Bim-Bfl-1 binding inhibition | inhibition, % at 10 µM;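 also: 0% = wells without compound plus tracer and 100% = blocker peptide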
# Target sequence (Q16548 whole entry, looked up): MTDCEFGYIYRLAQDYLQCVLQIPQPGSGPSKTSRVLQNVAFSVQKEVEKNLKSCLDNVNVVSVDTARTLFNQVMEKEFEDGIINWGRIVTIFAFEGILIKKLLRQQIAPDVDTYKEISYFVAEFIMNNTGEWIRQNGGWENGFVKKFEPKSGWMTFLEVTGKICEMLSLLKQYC
# Bim-Bcl-B – disrupts Bim peptide binding to human Bcl-B; bead-based flow cytometry; Q9HD36; AID 951; 0.073% of 190,000 active; inhibition, % at 10 µM;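 also: 0% = tracer peptide without compound and 100% = reference inhibitor peptide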
# Target sequence (Q9HD36 whole entry, looked up): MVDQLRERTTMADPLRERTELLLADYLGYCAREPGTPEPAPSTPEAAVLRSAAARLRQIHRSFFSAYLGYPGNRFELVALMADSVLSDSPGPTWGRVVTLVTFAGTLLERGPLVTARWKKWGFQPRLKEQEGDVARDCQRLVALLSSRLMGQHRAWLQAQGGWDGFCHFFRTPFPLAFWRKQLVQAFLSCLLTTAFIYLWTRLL
# Bcl-XL Bim block – disrupts Bim peptide binding to human Bcl-XL; AID 1007; Q07817; bead flow cytometry, fluorescence; 0.04% of 190,000 active; inhibition, % at 10 µM
# Bcl-W Bim block – disrupts Bim peptide binding to human Bcl-W. Q92843. bead-based flow cytometry. inhibition, % at 10 µM. 0.02% of 190,000 active;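 also: 0% = bound tracer without compound and 100% = peptide blocker; higher means less fluorescent Bim peptide bound to Bcl-W beads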
# Target sequence (Q92843 whole entry, looked up): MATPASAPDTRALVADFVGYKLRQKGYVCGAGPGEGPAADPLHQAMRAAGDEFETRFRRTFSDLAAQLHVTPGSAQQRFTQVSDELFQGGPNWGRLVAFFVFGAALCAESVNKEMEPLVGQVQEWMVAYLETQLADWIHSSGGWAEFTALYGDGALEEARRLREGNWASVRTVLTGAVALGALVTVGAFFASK
# Bcl-2 Bim block – inhibitors of Bim-Bcl-2 interaction, human; P10415; Bead-based flow cytometry, Bim peptide-Bcl-2 binding; AID 950; 0.06% of 190,000 active; inhibition, % at 10 µM; in the data active = inhibition above about 40%;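 also: 0% = no compound wells with probe peptide and 100% = reference peptide inhibitor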
# Numbers without * were called inactive; . = no result given. Rule as the data show it, unless noted: active = inhibition above about 40%.
SMILES,Bim-Bfl-1,Bim-Bcl-B,Bcl-XL Bim block,Bcl-W Bim block,Bcl-2 Bim block
OCCCNC(=S)Nc1ccc2nc(-c3ccccn3)c(-c3ccccn3)nc2c1,-8.0,-10.0,-14.0,5.0,-1.0
CN(CC(=O)O/N=C(\N)c1ccc([N+](=O)[O-])cc1)S(=O)(=O)c1ccccc1,6.0,72.0*,18.0,12.0,38.0
CCCN(CCC)C(=O)CCSCCC(=O)N(CCC)CCC,2.0,-1.0,-1.0,-1.0,2.0
Cc1cc(C)c(S(=O)(=O)/N=C2/C=C(SCC(=O)O)C(=O)c3ccccc32)cc1C,56.0*,-12.0,0.0,18.0,12.0
O=C(OCc1nc2ccccc2[nH]1)C12CC3CC(CC(C3)C1)C2,6.0,42.0*,0.0,0.0,12.0
COc1ccc(N2C(=O)/C(=C/c3cccs3)NC2=S)cc1,45.0*,-28.0,-7.0,4.0,2.0
CC(C)(C)C(=O)OCCNc1nc(-c2ccccc2)nc2ccccc12,-9.0,-12.0,-7.0,-2.0,-17.0
Cc1cc[n+]2cc(-c3cccc([N+](=O)[O-])c3)c(-c3cccc([N+](=O)[O-])c3)cc2c1,10.0,43.0*,8.0,14.0,12.0
O=C(Nc1nc2ccccc2[nH]1)C12CC3CC(CC(C3)C1)C2,-7.0,-5.0,-4.0,3.0,-6.0
CC1=CC(=O)c2c(O)ccc(O)c2C1=O,66.0*,-2.0,18.0,45.0*,25.0
CC1Nc2ccccc2C(=O)N1NS(=O)(=O)c1ccccc1 (configuration not stated),43.0*,25.0,42.0*,28.0,29.0
COc1ccc(CCNC(=O)c2cc(-c3ccncc3)nc3c(Cl)cccc23)cc1OC,-3.0,0.0,-1.0,1.0,0.0
O=C(COc1ccccc1)Nc1ccc2c(c1)Cc1cc(NC(=O)COc3ccccc3)ccc1-2,91.0*,107.0*,103.0*,110.0*,104.0*
Cc1cccc(-c2cnn(-c3cccc([N+](=O)[O-])c3)c2N)c1,-4.0,-4.0,0.0,0.0,-1.0
Cc1ccc(NC(=O)CSc2nc3ccccc3c(=O)n2CCCN2CCCCC2)cc1Cl,25.0,71.0*,26.0,29.0,62.0*
COc1ccc(-c2onc(C)c2-c2ccccc2)c(O)c1,-10.0,-2.0,-3.0,0.0,-5.0
CSC1=NC(=O)/C(=C/c2ccc(SC)cc2)S1,-4.0,-1.0,-2.0,-1.0,0.0
CCOc1cc(C)c(C(C)C)cc1S(=O)(=O)n1cnc(C)c1,-5.0,-5.0,0.0,0.0,-4.0
O=C(N/N=C/c1ccncc1)c1cccc(NC(=O)c2ccccc2Cl)c1,34.0,21.0,43.0*,29.0,32.0
CCn1c(C)c(/C=N/Nc2nc3ccccc3s2)c2ccccc21,.,.,23.0,21.0,87.0*
NC(=O)[C@@H]1CCCN1Cc1nc(-c2cccs2)no1,-3.0,-8.0,-5.0,-1.0,0.0
C#CCOCCOCCOCCNc1nc(N2CCN(C(=O)C([C@@H](C)CC)n3cc(C(N)Cc4ccc(O)cc4)nn3)CC2)nc(N2CCN(C(=O)[C@H](CCC(=O)O)n3cc(C(N)Cc4ccc(O)cc4)nn3)CC2)n1 (some centres not stated),0.0,1.0,-10.0,-9.0,-3.0
CC(=O)N1CCN(C(=O)c2ccc(-n3c(C)ccc3C)cc2)CC1,7.0,41.0*,10.0,6.0,17.0
CC(=O)OCC(=O)Nc1c(C)cccc1C,-2.0,-5.0,-2.0,-2.0,-2.0
CCN(CC)c1ccc(NC2=C(Cl)C(=O)c3ccccc3C2=O)cc1,70.0*,-39.0,-6.0,21.0,16.0
SMILES,Bim-Bfl-1,Bim-Bcl-B,Bcl-XL Bim block,Bcl-W Bim block,Bcl-2 Bim block
CCN1/C(=C/c2ccc3cc(C)ccc3[n+]2C)Sc2ccc3sccc3c21,46.0*,4.0,34.0,22.0,54.0*
COc1ccc(N2CCN(CCCNC(=O)CCCn3c(=O)[nH]c4ccsc4c3=O)CC2)cc1,30.0,67.0*,1.0,4.0,62.0*
Brc1ccc2ncnc(Nc3ccc(N4CCOCC4)cc3)c2c1,5.0,48.0*,3.0,7.0,5.0
COc1cc(/C=C2\CC/C(=C\c3cc(OC)c(O)c(OC)c3)C2=O)cc(OC)c1O,50.0*,18.0,25.0,43.0*,37.0
O=C1C(=O)c2ccc(-c3ccccc3)cc2-c2ccccc21,41.0*,21.0,38.0,25.0,32.0
CNCc1ccccc1Sc1ccc(O)c(O)c1,46.0*,1.0,6.0,21.0,17.0
Cn1c(N)c(C(=O)COC(=O)CC2CC3CCC2C3)c(=O)n(C)c1=O (configuration not stated),-6.0,-2.0,-1.0,0.0,-2.0
CCOCCCNC(=O)CNC(=S)N(Cc1ccc(C)cc1)Cc1ccco1,1.0,-20.0,-4.0,-5.0,0.0
COc1cc(C(=O)Nc2c(C)cc(C)cc2C)c([N+](=O)[O-])cc1OC,-2.0,-4.0,-6.0,-2.0,1.0
CN(C)/C=C1\NC(=S)N(c2ccccc2)C1=O,-1.0,-13.0,-3.0,0.0,-1.0
O=[N+]([O-])c1ccc(N/N=C/c2cccc(O)c2O)c(S(=O)(=O)N2CCOCC2)c1,-1.0,-9.0,-3.0,2.0,-2.0
COc1ccc(CCNC(=O)c2cc(-c3ccccn3)nc3c(Cl)cccc23)cc1OC,1.0,53.0*,56.0*,16.0,41.0*
CC(C)(C)NC(=O)CCN(/N=C/c1ccc([N+](=O)[O-])o1)C1=NS(=O)(=O)c2ccccc21,19.0,27.0,53.0*,36.0,22.0
CC[n+]1c(/C=C/C=C/N(C(C)=O)c2ccccc2)sc2ccccc21,9.0,2.0,.,43.0*,.
CCN(CC)C(=O)C(=O)N/N=C/c1ccc(C(=O)O)cc1,-11.0,-11.0,-13.0,-5.0,-4.0
O=C(NCCCO)Nc1ccc2nc(-c3ccco3)c(-c3ccco3)nc2c1,65.0*,28.0,29.0,46.0*,46.0*
COc1cc(OC)cc(C(=O)N[C@H](C(=O)OCC(=O)Nc2ccc(F)c(F)c2)C(C)C)c1,-2.0,-4.0,-4.0,-1.0,-7.0
O=C(Nc1ccc2nc(-c3ccco3)c(-c3ccco3)nc2c1)NC1CC1,50.0*,14.0,20.0,35.0,37.0
CN=C(NC1CCCCC1)c1ccc(Cl)cc1,49.0*,-26.0,1.0,24.0,13.0
O=C1c2ccccc2-c2onc3c(Oc4ccccc4)cc(O)c1c23,43.0*,-14.0,29.0,28.0,22.0
O=[N+]([O-])c1ccc(N/N=C/c2ccc(O)c(O)c2O)c(S(=O)(=O)N2CCOCC2)c1,63.0*,10.0,15.0,40.0*,27.0
Cc1ccc(CNc2ccc3c(c2)OCO3)cc1,40.0*,-7.0,2.0,18.0,10.0
CCOC(=O)CSC1=NC(=O)/C(=C\c2ccc(Cl)cc2)S1,46.0*,0.0,-2.0,1.0,-1.0
O=C(Nc1ccc(N2CCOCC2)cc1)Nc1ccc2nc(-c3ccco3)c(-c3ccco3)nc2c1,29.0,0.0,6.0,14.0,5.0
O=C1N/C(=C/c2cccn2-c2ccccc2)C(=O)N1Cc1ccc(F)cc1,42.0*,-57.0,13.0,10.0,11.0
O=C(COc1ncnc2ccc(Br)cc12)Nc1ccc(N2CCOCC2)cc1,-14.0,-4.0,-6.0,-2.0,-9.0
CCN1/C(=C/c2ccc3cc(C)ccc3[n+]2CC)Sc2cc(C)ccc21,1.0,-25.0,2.0,4.0,6.0
